About 410 targets per protein were measured; listed, in parts, are those with the strongest signals and a random draw of the rest.
How the values were obtained:
Test in all cases: glycan array binding signal (z-score within array); higher = stronger binding
Settings in all cases: glycan notation: IUPAC condensed, linker removed
[1] = molecular target: Fuc(a1-2)Gal(b1-3)GlcNAc(b1-2)Man(a1-3)[Fuc(a1-2)Gal(b1-3)GlcNAc(b1-2)Man(a1-6)]Man(b1-4)GlcNAc(b1-4)[Fuc(a1-6)]GlcNAc
Summary of the method: (§1)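 The Consortium for Functional Glycomics database supplied 3228 glycan arrays, of which those lacking an available protein sequence were dropped. The binding signal, a within-array Z-score, was averaged across arrays of the same protein sequence and across linkers. Negative scores can be read as non-binding.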

[2] = molecular target: Fuc(a1-2)Gal(b1-3)[Fuc(a1-4)]GlcNAc(b1-2)Man(a1-3)[Fuc(a1-2)Gal(b1-3)[Fuc(a1-4)]GlcNAc(b1-2)Man(a1-3)]Man(b1-4)GlcNAc(b1-4)GlcNAc
Summary of the method: as §1

[3] = molecular target: Fuc(a1-2)Gal(b1-4)Glc
Summary of the method: as §1

[4] = molecular target: Fuc(a1-2)Gal(b1-4)GlcNAc(b1-3)GalNAc
Summary of the method: as §1

[5] = molecular target: Fuc(a1-2)Gal6S(b1-4)Glc
Summary of the method: as §1

[6] = molecular target: Fuc(a1-2)Gal6S(b1-4)Glc6S
Summary of the method: as §1

[7] = molecular target: Fuc(a1-2)[GalNAc(a1-3)]Gal(b1-4)GlcNAc(b1-3)GalNAc
Summary of the method: as §1

[8] = molecular target: Fuc(a1-3)[Gal(b1-4)]GlcNAc(b1-6)GalNAc
Summary of the method: as §1

[9] = molecular target: Fuc(a1-3)[Gal3S(b1-4)]GlcNAc6S
Summary of the method: as §1

[10] = molecular target: Gal(a1-3)Gal(b1-3)GlcNAc(b1-3)GalNAc
Summary of the method: as §1

[11] = molecular target: Gal(a1-3)Gal(b1-3)[Fuc(a1-4)]GlcNAc(b1-2)Man(a1-3)[Gal(a1-3)Gal(b1-3)[Fuc(a1-4)]GlcNAc(b1-2)Man(a1-6)]Man(b1-4)GlcNAc(b1-4)GlcNAc
Summary of the method: as §1

[12] = molecular target: Gal(a1-3)Gal(b1-4)GlcNAc(b1-3)GalNAc
Summary of the method: as §1

[13] = molecular target: Gal(a1-4)Gal(b1-4)GlcNAc
Summary of the method: as §1

[14] = molecular target: Gal(a1-4)Gal(b1-4)GlcNAc(b1-3)Gal(b1-4)Glc
Summary of the method: as §1

[15] = molecular target: Gal(b1-3)[Fuc(a1-4)]GlcNAc(b1-2)Man
Summary of the method: as §1

[16] = molecular target: Gal(b1-3)[Fuc(a1-4)]GlcNAc(b1-2)Man(a1-3)[Gal(b1-3)[Fuc(a1-4)]GlcNAc(b1-2)Man(a1-6)]Man(b1-4)GlcNAc(b1-4)[Fuc(a1-6)]GlcNAc
Summary of the method: as §1

[17] = molecular target: Gal(b1-4)GalNAc(a1-3)[Fuc(a1-2)]Gal(b1-4)GlcNAc
Summary of the method: as §1

[18] = molecular target: Gal(b1-4)GlcNAc
Summary of the method: as §1

[19] = molecular target: Gal(b1-4)GlcNAc(a1-6)Gal(b1-4)GlcNAc
Summary of the method: as §1

[20] = molecular target: Gal(b1-4)GlcNAc(b1-3)Gal(b1-4)GlcNAc(b1-3)Gal(b1-4)GlcNAc(b1-2)Man(a1-3)[Gal(b1-4)GlcNAc(b1-3)Gal(b1-4)GlcNAc(b1-3)Gal(b1-4)GlcNAc(b1-2)Man(a1-6)]Man(b1-4)GlcNAc(b1-4)[Fuc(a1-6)]GlcNAc
Summary of the method: as §1

[21] = molecular target: Gal(b1-4)GlcNAc(b1-3)Gal(b1-4)GlcNAc(b1-3)Gal(b1-4)GlcNAc(b1-3)Gal(b1-4)GlcNAc(b1-2)Man(a1-3)[Gal(b1-4)GlcNAc(b1-3)Gal(b1-4)GlcNAc(b1-3)Gal(b1-4)GlcNAc(b1-3)Gal(b1-4)GlcNAc(b1-2)Man(a1-6)]Man(b1-4)GlcNAc(b1-4)[Fuc(a1-6)]GlcNAc
Summary of the method: as §1

[22] = molecular target: Gal(b1-4)GlcNAc(b1-3)Gal(b1-4)GlcNAc(b1-3)[Gal(b1-4)GlcNAc(b1-3)Gal(b1-4)GlcNAc(b1-6)]GalNAc
Summary of the method: as §1

[23] = molecular target: Gal3S(b1-3)[Fuc(a1-4)]GlcNAc
Summary of the method: as §1

[24] = molecular target: Gal3S(b1-4)Glc
Summary of the method: as §1

[25] = molecular target: Gal3S6S(b1-4)GlcNAc6S
Summary of the method: as §1

B1: FGF1 (Homo sapiens), P05230 (protein)
chain: MAEGEITTFTALTEKFNLPPGNYKKPKLLYSNGGHFLRILPDGTVDGTRDRSDQHIQLQLSAESVGEVYIKSTETGQYLAMTDGLLYGSQTPNEECLFLERLEENHYNTYISKHAEKNWFVGLKKNGSCKRGPRTHYGQAILFLPLPASSED
Question: For B1, which “glycan array binding signal (z-score)” value [1] is on record?
Answer: 0.366

Question: And the “glycan array binding signal (z-score)” value [2]?
Answer: 2.84

Question: What about the “glycan array binding signal (z-score)” value [3] of the same binder?
Answer: -0.358

Question: What about the “glycan array binding signal (z-score)” value [4] of the same binder?
Answer: 1.33

Question: And the “glycan array binding signal (z-score)” value [5]?
Answer: 0.397

Question: What about the “glycan array binding signal (z-score)” value [6] of the same binder?
Answer: 0.797

Question: What about the “glycan array binding signal (z-score)” value [7] of the same binder?
Answer: -0.242

Question: What about the “glycan array binding signal (z-score)” value [8] of the same binder?
Answer: 1.04

Question: And the “glycan array binding signal (z-score)” value [9]?
Answer: 1.09

Question: And the “glycan array binding signal (z-score)” value [10]?
Answer: 0.646

Question: What about the “glycan array binding signal (z-score)” value [11] of the same binder?
Answer: 3.56

Question: What about the “glycan array binding signal (z-score)” value [12] of the same binder?
Answer: -0.582

Question: And the “glycan array binding signal (z-score)” value [13]?
Answer: 0.333

Question: And the “glycan array binding signal (z-score)” value [14]?
Answer: 0.423

Question: And the “glycan array binding signal (z-score)” value [15]?
Answer: 3.59

Question: And the “glycan array binding signal (z-score)” value [16]?
Answer: 3.02

Question: What about the “glycan array binding signal (z-score)” value [17] of the same binder?
Answer: -0.949

Question: What about the “glycan array binding signal (z-score)” value [18] of the same binder?
Answer: -0.031

Question: What about the “glycan array binding signal (z-score)” value [19] of the same binder?
Answer: -0.827

Question: What about the “glycan array binding signal (z-score)” value [20] of the same binder?
Answer: 2.98

Question: And the “glycan array binding signal (z-score)” value [21]?
Answer: 1.05

Question: And the “glycan array binding signal (z-score)” value [22]?
Answer: 1.64

Question: And the “glycan array binding signal (z-score)” value [23]?
Answer: 3.14

Question: And the “glycan array binding signal (z-score)” value [24]?
Answer: -0.046

Question: What about the “glycan array binding signal (z-score)” value [25] of the same binder?
Answer: 1.04
